Experimental findings from PubChem BioAssay (EPA / NIEHS) are described below.

The structures appear in SMILES notation. The source made the active and inactive calls. The calls were made as follows: active = hit-call score of the fitted dose curve at least 0.9, where 1 is the maximum; inactive = score below 0.9.

One may read the AC50 as the midpoint of the concentration-response curve, whichever way the signal moves.

A short description of this test: ATG_BRE_CIS: Attagene CIS-FACTORIAL HepG2 Assay for human Bone Morphogenetic Protein (BMP) Response Element (BRE) (AID 2282933). Particulars: HepG2 BMP response element reporter, Attagene transcription factor profiling; actives raise or lower the signal. The protocol:
ATG_CIS is a cell-based, multiplexed-readout assay that uses HepG2, a human liver cell line, with measurements taken at 24 hours after chemical dosing in a 24-well plate.ATG_BRE_CIS is one of 52 assay component(s) measured or calculated from the ATG_CIS assay. It is designed to make measurements of mRNA induction, a form of inducible reporter, as detected with fluorescence intensity signals by Reverse transcription polymerase chain reaction (RT-PCR) and Capillary electrophoresis technology.Data from the assay component ATG_BRE_CIS was analyzed into 1 assay endpoint. This assay endpoint, ATG_BRE_CIS, was analyzed with bidirectional fitting relative to DMSO as the negative control and baseline of activity. Using a type of inducible reporter, measures of mRNA for gain or loss-of-signal activity can be used to understand the reporter gene at the transcription factor-level as they relate to the gene SMAD1. Furthermore, this assay endpoint can be referred to as a primary readout, because this assay has produced multiple assay endpoints where this one serves a reporter gene function. To generalize the intended target to other relatable targets, this assay endpoint is annotated to the dna binding intended target family, where the subfamily is Smad protein.
Human liver HepG2 cells are transiently transfected with multiple reporter transcription units (MRTUs) in 6-well plates using FuGene 6 reagent (Roche; 3 ml FuGene/1 mg DNA). The MRTU constructs are regulated by a cis-regulating element (promoter). […] A major difference between the CIS and TRANS system is that in CIS activities of endogenous TFs are measured, whereas the TRANS assay evaluates changes in activities of exogenous, chimeric NR-Gal4 proteins. […] At the end of 24 hour incubation, total RNA was isolated using TriZol reagent (Invitrogen). The isolated RNA is then reverse-transcribed using oligo(dT) primer and Mo-MLV reverse transcriptase (Invitrogen) with DNAse I (Ambion) treatment for 30 min. The one-tenth of the produced cDNA was amplified by PCR using Taq DNA polymerase (Invitrogen) and two reporter sequence-specific primers. The PCR products were fluorescently labeled by primer extension with 6-arboxyfluorescein (6-FAM) 5'-labeled reporter sequence-specific primer (2 min at 95 C, 20 s at 68 C and 10 min at 72 C) and these products were digested with 5U of HpaI (New England Biolabs) for 2h at 37 C. The fragments were purified using Qiaquick PCR columns (Qiagen), analyzed on an ABI 3130xL genetic analyzer (Applied Biosystems) with peak positions identified by using a set of X-rhodamine (ROX)-labeled MapMarker1000 molecular weight standards (BioVentures). The raw capillary electrophoresis data was processed using Attagraph software (Attagene).
Regarding `CCCCN(CC)C(=O)SCCC`, the compound was classed as inactive.

Regarding `O=c1ssc(Cl)c1Cl`, the outcome was inactive.

As to `Nc1ccc(Cl)cc1`, the result was inactive.

As for `CCCN(CCC)c1c([N+](=O)[O-])cc(C(C)C)cc1[N+](=O)[O-]`, the compound was called inactive.

For the compound `CSC(C)(C)C=NO`, the outcome was inactive.

As for `Cc1c([N+](=O)[O-])cc2c(c1[N+](=O)[O-])C(C)(C)CC2(C)C`, the half-maximal activity concentration (AC50) was 100 µM (active).

`c1nc[nH]n1`: the outcome was inactive.

Take `CCOS(=O)(=O)OCC`: the result was inactive.

On to `CC(C)(C)N(NC(=O)c1ccc(Cl)cc1)C(=O)c1ccccc1`, for which the compound was called inactive.

For `NNC(N)=S`, the outcome was inactive.

As for `CC(C)(C)c1ccc(O)cc1`, the concentration at half-maximal activity (AC50) is 58.1 µM (active).

Take `COP(N)(=S)OC`: the compound was classed as inactive.

With `CCCCN(CCCC)N=O`, the call was inactive.

On to `Oc1ccccc1Br`, for which the compound was classed as inactive.

Turning to `CCOP(=S)(S)OCC`, the compound was classed as inactive.

On to `CC(O)C#N` (stereo not given), for which the result was inactive.

Regarding `CCN(CC)c1ccccc1`, the call was inactive.

As to `C=CC(=O)OCC(CC)(COC(=O)C=C)COC(=O)C=C`, the result was inactive.

As for `CCNc1nc(Cl)nc(NC(C)(C)C)n1`, the compound was called inactive.

With `OCC(F)(F)OC(F)(F)C(F)(F)OC(F)(F)C(F)(F)OC(F)(F)F`, the call was inactive.

In the case of `Oc1ccc(I)cc1`, the result was inactive.

Turning to `O=C(O)C=CC(F)(C(F)(F)F)C(F)(F)F`, the compound was classed as inactive.

With `COC(N)=O`, the outcome was inactive.

Regarding `O=C(O)C(F)(F)OC(F)(F)C(F)(F)OC(F)(F)C(=O)O`, the outcome was inactive.

`ClC(Cl)c1ccccc1`: the result was inactive.

On to `Cc1ccc(O)cc1C`, for which the result was inactive.

On to `CCOC(=O)c1ccccc1N`, for which the compound was called inactive.

As to `CCOc1ccc(C(C)(C)COCc2cccc(Oc3ccccc3)c2)cc1`, the compound was classed as inactive.

As for `COC(=O)C(F)(F)C(F)(F)OC(F)(C(F)(F)F)C(F)(F)OC(F)=C(F)F` (stereo not given), the result was inactive.

Turning to `Nc1cc2c3c(c1)C(c1ccccc1)=N[C@@H](NC(=O)c1cccnc1)C(=O)N3CC2`, the outcome was inactive.

With `OCC(F)(F)OC(F)(F)C(F)(F)OC(F)(F)C(F)(F)OC(F)(F)CO`, the compound was called inactive.

As to `O=S1(=O)OCC2C(CO1)C1(Cl)C(Cl)=C(Cl)C2(Cl)C1(Cl)Cl` (stereo not given), the compound was classed as inactive.

As to `CC(C)(C)OOC(C)(C)C`, the compound was classed as inactive.

Regarding `Cc1ccc(C(=O)Cl)cc1`, the outcome was inactive.

As for `COP(=O)(O)OC`, the outcome was inactive.

`ClC1=C(Cl)C2(Cl)C3C(Cl)C(Cl)CC3C1(Cl)C2(Cl)Cl` (stereo not given): the outcome was inactive.

In the case of `O=C(O)C(F)(F)OC(F)(F)C(F)(F)OC(F)(F)F`, the compound was classed as inactive.

For `CC(=O)CCc1ccc2c(c1)OCO2`, the call was inactive.

For `O=C(O)C(Cl)Cl`, the outcome was inactive.

For `CNC(=O)Oc1ccc(N(C)C)c(C)c1`, the compound was classed as inactive.
